# The list is not random: actives were taken first. Their share in the collection is about 1.5%.
# E-sel TNF inh: E-selectin induction blockers in HUVEC – imaging, immunofluorescence, high content, primary screen; AID 1246, 2008; inhibition, % at 2 µM; HUVEC TNFa-induced E-selectin immunofluorescence; hit rate 0.71% among 120,000;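 active means inhibition above the batch mean plus 3 SD, and confirmed as a hit on visual image review, cut at about 43% in these data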;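 further: 0% = TNF-stimulated DMSO wells and 100% = unstimulated control wells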
# MRP reversal: reversal of MRP1-mediated doxorubicin resistance, primary screen, H69AR cells, doxorubicin co-treatment; H69AR cells + 2 uM doxorubicin, CellTiter-Glo, 72 h; differential viability (reversal), % at 10 µM; hit rate 0.04% among 85,000; AID 602, 2007;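 active means viability drop by adding the cancer drug above about 55%, with treated viability meeting a 40% cutoff, limit read from the data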;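 further: viability without doxorubicin minus viability with 2 µM doxorubicin for each compound; larger differential means the compound sensitizes cells more to doxorubicin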
# VCAM1 TNFa inh: inhibitors of TNFa-induced VCAM1 expression, primary screen, imaging, HUVEC, TNFa stimulus, immunofluorescence | hit rate 0.48% among 95,000 | HUVEC TNFa-induced VCAM-1 immunofluorescence, high-content imaging | AID 802, 2007 | inhibition, % at 2 µM;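 active means inhibition above the batch mean plus 3 SD, with images confirmed as a hit by eye, cut at about 37% in these data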;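 further: 0% = TNF-stimulated DMSO wells and 100% = unstimulated control wells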
# MRP1 act: H69AR viability gain despite doxorubicin, primary screen, MRP-1 activator project, H69AR cells, CellTiter-Glo; hit rate 0.61% among 140,000; viability increase, % at 10 µM; viability rescue; AID 799, 2007;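 active means viability gain under doxorubicin at or above a set limit, the compound median plus 3 SD, cut at about 4.7% in these data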;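 further: MRP-1 overexpressing cells given doxorubicin 25 µM after compound pretreatment; 18-22 h compound pretreatment then 72 h with doxorubicin before readout; 0% = doxorubicin-only wells and 100% = vehicle-treated cells without doxorubicin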
# cytoskel mod: modifiers of F-actin cytoskeleton organization, primary screen, imaging, HUVEC, phalloidin staining, high-content imaging. inhibition, % at 2 µM. hit rate 0.18% among 91,000. AID 836, 2007. HUVEC TNFa F-actin phalloidin imaging;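 active means inhibition above the batch mean plus 3 SD and confirmed as a hit by visual image inspection, cut at about 30% in these data, passing the limit was not always enough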
# Numbers without * were called inactive; . = no result given.
SMILES,E-sel TNF inh,MRP reversal,VCAM1 TNFa inh,MRP1 act,cytoskel mod
CC1(C)CSC(=NCc2ccccc2)N1C(=O)c1cccc([N+](=O)[O-])c1,.,.,.,0.3,.
O=C(Nc1nnc(SCc2ccccc2)s1)c1cccc([N+](=O)[O-])c1,63.5*,.,.,1.2,.
O=C(N/N=C/C(Br)=C/c1ccccc1)c1n[nH]c2c1CCC2,.,-27.1,90.8*,-3.2,12.8
O=C(Nc1ccn(Cc2ccccc2F)n1)c1ccc(COc2cc(Cl)ccc2Cl)o1,-17.6,.,1.0,7.0*,-26.9
Cc1nnc(SCc2cn3ccsc3n2)n(N)c1=O,-14.0,-3.5,62.0*,0.1,31.3
CCN(CC)c1ccc2cc(-c3nc4ccccc4[nH]3)c(=O)oc2c1,5.0,0.9,12.6,-5.8,47.6*
Cc1c(NC(=O)c2ccccc2NS(=O)(=O)c2ccc(Br)cc2)c(=O)n(-c2ccccc2)n1C,8.4,-10.4,9.4,5.3*,-11.2
O=C(O)c1cc(S(=O)(=O)N2CCOCC2)ccc1N1CCCCC1,5.8,.,.,.,.
CCCC(CCC)C(=O)NNc1cc(=O)c2c(=O)n(C)c(=O)n(C)c2[nH]1,99.9*,.,11.1,-2.0,-14.2
Cc1ccc(S(=O)(=O)N2CCCOC2CNC(=O)C(=O)NCc2ccco2)cc1 (stereo not given),5.7,.,.,-2.5,.
CC(C)CC1NC(=S)N(Cc2ccccc2)C1=O (stereo not given),.,.,.,-4.9,.
COC(=O)C[N+](C)(C)CC#Cc1ccccc1,42.9,.,.,-0.8,.
CCOC(=O)c1ccccc1NC(=O)c1ccc(N(C)S(C)(=O)=O)cc1,70.1*,9.8,-0.6,-1.1,-5.2
CS(=O)(=O)Nc1nnc(Cc2ccccc2)s1,-20.5,-9.6,17.2,7.9*,-2.8
O=C(NCc1ccc(Cl)cc1)C(=O)NCC(c1ccco1)N1CCOCC1 (stereo not given),-2.4,.,.,9.1*,.
N#CC1=C(N)Oc2cc(N)ccc2C1c1cccnc1 (stereo not given),-1.2,.,.,-4.1,.
CN(CCC#N)C(=O)COC(=O)c1ccccc1C(=O)c1ccc(Cl)c([N+](=O)[O-])c1,99.8*,.,.,.,.
CCC1(C)Cc2c(sc3nnn(CC(=O)Nc4ccc(C)cc4)c(=O)c23)CO1 (stereo not given),-32.4,.,1.2,9.7*,7.9
CCOC(=O)N1CCC(N2CCN(S(=O)(=O)c3ccc(NC(C)=O)cc3)CC2)CC1,99.6*,-5.5,15.3,-1.9,-10.7
Clc1ccc(-c2nnc(-c3ccco3)o2)cc1,77.0*,3.6,-9.5,-1.2,-1.0
O=C(COC(=O)c1ccccc1)Nc1cc(Cl)ccc1Oc1ccccc1,.,.,.,3.2,.
CC(C)(CNC(=O)/C=C/c1ccc(F)cc1)CNC(=O)/C=C/c1ccc(F)cc1,.,.,.,5.9*,.
Cc1cccc(N2C(=O)CC(NNc3nc4ccccc4s3)C2=O)c1 (stereo not given),.,.,.,4.7*,.
O=c1cc(-c2ccc(F)cc2)oc2ccccc12,44.1*,12.0,14.4,.,3.5
CCOc1cc(N2CCOCC2)c(OCC)cc1NC(=O)CCS(=O)(=O)c1ccc(Cl)cc1,3.1,8.8,-2.0,-1.7,-11.5
SMILES,E-sel TNF inh,MRP reversal,VCAM1 TNFa inh,MRP1 act,cytoskel mod
CCN1C(=O)C(F)(CC)C(=O)c2ccccc21 (stereo not given),.,.,.,-1.6,.
c1ccc(CN2CCCC3(CCCN(Cc4nc(COc5ccccc5)no4)C3)C2)cc1 (stereo not given),-5.8,.,.,.,.
Cc1ccc(CNS(=O)(=O)N(C)C)cc1,7.0,-1.3,16.2,-0.8,23.5
CC(C)CC(C(=O)NCC1CCCO1)N(C(=O)Cn1nnc(-c2ccc(F)cc2)n1)c1ccccc1F (stereo not given),-8.5,.,5.3,0.9,-31.6
O=C(CCSc1ccccn1)Nc1ccc(Br)cc1,-8.1,.,.,-2.0,.
COc1ccc(/C=C/C(=O)NCc2c(C)nn(C)c2C)cc1COc1ccc(Br)cc1,-13.2,.,1.6,3.1,-33.8
COc1ccccc1-c1cc(C(F)(F)F)nc(S(=O)(=O)CCCC(=O)N2CCCCC2C)n1 (stereo not given),.,.,71.4*,-6.2,20.7
CCCc1cc(-c2nc(-c3ccc(Cl)cc3)cs2)ccn1,-25.8,.,13.9,3.5,-36.5
CC(=O)NC(Cc1ccc(C)cc1)C(=O)NC1CCN(c2ncccc2[N+](=O)[O-])CC1 (stereo not given),-22.6,.,.,-0.9,.
COc1ccc(C2=Nc3ccc(Br)cc3C(c3ccccc3)N2CC(=O)NN)cc1 (stereo not given),3.5,.,.,4.8*,.
CCc1ccc2[nH]c(=O)c(CN(Cc3ccc4c(c3)OCO4)C(=O)c3ccco3)cc2c1,-7.1,2.4,0.3,-1.4,11.2
Cc1cc(C)c2c(n1)sc1c(N3CCOCC3)ncnc12,-12.3,-3.1,60.8*,.,-33.4
Oc1ccc(N=Nc2n[nH]c(-c3ccc(Cl)cc3)n2)cc1,-9.9,.,11.1,-3.9,51.5*
